From PMC5540273 (PLoS ONE, 2017)

Assays:
Details in all cases: concentration: 1 μM, replicates: in singlicate; n = 1
[1] = system: T1, DCAMKL2
T1 construct: gene DCLK2

[2] = system: T2, DCAMKL3
T2 construct: gene DCLK3

[3] = system: DDR1
[4] = system: DDR2
[5] = system: T3, DLK
T3 construct: gene MAP3K12

[6] = system: T4, DMPK2
T4 construct: gene CDC42BPG

[7] = system: DMPK
[8] = system: T5, DRAK1
T5 construct: gene STK17A

[9] = system: T6, DRAK2
T6 construct: gene STK17B

[10] = system: DYRK1A
[11] = system: DYRK1B
[12] = system: DYRK2
[13] = system: EGFR
[14] = system: EIF2AK1
[15] = system: EPHA1
[16] = system: EPHA2
[17] = system: EPHA3
[18] = system: EPHA4
[19] = system: EPHA5
[20] = system: EPHA6
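Also: KINOMEscan kinase panel screen.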

SMILES | %Inh [1] [%] | %Inh [2] [%] | %Inh [3] [%] | %Inh [4] [%] | %Inh [5] [%] | %Inh [6] [%] | %Inh [7] [%] | %Inh [8] [%] | %Inh [9] [%] | %Inh [10] [%] | %Inh [11] [%] | %Inh [12] [%] | %Inh [13] [%] | %Inh [14] [%] | %Inh [15] [%] | %Inh [16] [%] | %Inh [17] [%] | %Inh [18] [%] | %Inh [19] [%] | %Inh [20] [%]
Cl.Cl.NCC(NC(=O)c1cc(-c2ccccc2)c(-c2ccnc3[nH]ccc23)s1)c1ccccc1 (stereo not shown) [GSK1321561] | 0 | 10 | 99.7 | 76 | 35 | 94.7 | 82 | 41 | 0 | 13 | 100 | 25 | 84 | 0 | 26 | 21 | 38 | 2 | 6 | 34
COc1cc(Nc2nccc(-c3c(-c4cccc(NC(=O)c5c(F)cccc5F)c4)nn4ncccc34)n2)cc(OC)c1OC [GSK327238] | 0 | 43 | 100 | 95.2 | 2 | 100 | 8 | 0 | 0 | 23 | 33 | 16 | 100 | 0 | 86 | 71 | 42 | 65 | 0 | 49
COc1ccc(-c2coc3ccc(-c4nnc(SCc5ccc(OC)c(C(F)(F)F)c5)o4)cc23)cc1 | 8 | 0 | 2 | 0 | 0 | 0 | 0 | 0 | 0 | 0 | 0 | 14 | 0 | 5 | 0 | 2 | 0 | 8 | 18 | 17
CC(=O)Nc1nc2cnc(Nc3cc(NC(=O)c4cccc(C5(C#N)CC5)c4Cl)ccc3C)nc2s1 | 0 | 0 | 100 | 99.4 | 0 | 0 | 0 | 0 | 10 | 0 | 67 | 8 | 0 | 0 | 70 | 79 | 50 | 59 | 3 | 56
O=C(O)C(F)(F)F.O=C(O)C(F)(F)F.O=c1[nH]ccc2nc(N[C@@H]3CCCNC3)nc(Nc3ccc(S(=O)(=O)N4CCOCC4)cc3)c12 [GSK2177277] | 100 | 99.5 | 18 | 82 | 95.6 | 92.7 | 99.7 | 98.4 | 94 | 84 | 0 | 59 | 45 | 21 | 25 | 28 | 98.9 | 57 | 32 | 62
Cl.Cl.NCC(C(=O)Nc1cc(Br)c(-c2ccnc3[nH]ccc23)s1)c1ccccc1 (stereo not shown) [GSK1269851] | 3 | 0 | 0 | 0 | 4 | 0 | 27 | 98.8 | 0 | 50 | 33 | 78 | 27 | 0 | 83 | 4 | 48 | 28 | 0 | 32
CN(C)Cc1ccc(-c2ccc3c(Nc4ccc(Oc5ccccn5)cc4)ccnc3c2)o1 [GW567148] | 0 | 0 | 38 | 45 | 69 | 0 | 0 | 4 | 0 | 13 | 0 | 0 | 53 | 0 | 79 | 1 | 0 | 60 | 0 | 53
Cl.c1ccc(-c2ccc3c(Nc4ccc5[nH]ccc5c4)ccnc3c2)nc1 [GW440138] | 0 | 17 | 99.4 | 79 | 43 | 0 | 0 | 0 | 2 | 0 | 0 | 0 | 89 | 0 | 48 | 1 | 8 | 0 | 0 | 54
O=C(Nc1cccc(-c2nn3ncccc3c2-c2ccnc(Nc3ccccc3)n2)c1)c1c(F)cccc1F [GSK198271] | 0 | 20 | 100 | 91.8 | 8 | 99.8 | 0 | 0 | 0 | 18 | 100 | 26 | 100 | 52 | 42 | 10 | 4 | 0 | 0 | 8
CCc1ccc(-c2ccc3c(c2)-c2c(cnn2C)S(=O)(=O)N3C)cc1 | 0 | 0 | 0 | 2 | 0 | 0 | 0 | 0 | 0 | 0 | 3 | 0 | 15 | 0 | 0 | 0 | 0 | 1 | 8 | 0
Cn1cc(-c2ccc3c(c2)CCN3C(=O)Cc2cccc(Cl)c2)c2c(N)ncnc21 [GSK2606590] | 19 | 0 | 99.5 | 57 | 51 | 53 | 0 | 0 | 0 | 11 | 0 | 5 | 2 | 89 | 11 | 10 | 0 | 0 | 0 | 17
CC(C)c1nc(-c2cccc(NS(=O)(=O)c3c(F)cccc3F)c2F)c(-c2ccnc(Nc3ccc(N4CCOCC4)nc3)n2)s1 [GSK2008607] | 46 | 82 | 99.3 | 88 | 93.2 | 20 | 0 | 0 | 0 | 0 | 0 | 16 | 94.3 | 66 | 98.9 | 86 | 69 | 74 | 0 | 94.7
COc1cc(Nc2nccc(-c3c(-c4cccc(NC(=O)c5c(F)cccc5F)c4)nn4ccccc34)n2)cc(OC)c1OC [GSK323521] | 11 | 11 | 90.3 | 61 | 3 | 49 | 9 | 0 | 0 | 13 | 0 | 0 | 38 | 39 | 12 | 16 | 0 | 0 | 21 | 3
COc1cc(Nc2nccc(N3CCC(NC(=O)Nc4cccc(C(C)=O)c4)C3)n2)cc(OC)c1OC (stereo not shown) [GSK1379753] | 0 | 0 | 6 | 8 | 42 | 25 | 0 | 0 | 10 | 14 | 67 | 21 | 22 | 0 | 5 | 0 | 0 | 3 | 0 | 8
Cc1occc1-c1ncc(OC[C@@H](N)Cc2c[nH]c3ccccc23)cc1-c1ccc2[nH]nc(C)c2c1.O=C(O)C(F)(F)F [GSK682037] | 14 | 0 | 0 | 5 | 1 | 67 | 95 | 0 | 0 | 15 | 0 | 26 | 94.3 | 0 | 0 | 9 | 29 | 0 | 0 | 49
Nc1n[nH]c2cnc(-c3ccccc3)cc12 [SB-642124] | 0 | 10 | 2 | 18 | 19 | 0 | 31 | 44 | 0 | 91.4 | 75 | 88 | 38 | 4 | 26 | 16 | 0 | 12 | 0 | 6
C[C@@H](Oc1cc(-n2cnc3cc(-c4ccnc(NCCS(C)(=O)=O)c4)ccc32)sc1C(N)=O)c1ccccc1Cl [GSK907232] | 1 | 0 | 0 | 0 | 12 | 0 | 0 | 0 | 4 | 31 | 0 | 15 | 35 | 1 | 9 | 16 | 0 | 10 | 0 | 23
O=C(Nc1n[nH]c2cc(-c3ccoc3)ccc12)C1CC1 [SB-738481] | 0 | 0 | 0 | 5 | 0 | 24 | 0 | 24 | 0 | 61 | 23 | 75 | 6 | 0 | 13 | 0 | 0 | 5 | 2 | 9
O=c1[nH]cc(-c2ccc(N3CCOCC3)cc2)c2sc(-c3cn[nH]c3)cc12 [GSK2276055] | 0 | 0 | 3 | 0 | 0 | 0 | 0 | 35 | 11 | 99.8 | 100 | 89 | 18 | 0 | 0 | 0 | 30 | 0 | 0 | 0
O=C(Nc1ccccc1F)NC1CCN(c2ccnc(Nc3ccc(F)cc3)n2)CC1 [GSK1379800] | 0 | 0 | 0 | 31 | 24 | 4 | 0 | 0 | 0 | 4 | 12 | 0 | 47 | 0 | 0 | 0 | 0 | 5 | 0 | 5
